Source: PubChem BioAssay AID2314 (National Center for Advancing Translational Sciences (NCATS), 2010)
Among all 300,000 compounds or so, about 37,000 (12%) were called active. This is one part of a sample in which actives are shown more often than they occur. Cut-off read from the data, not from the text of the source: active = max response mostly above about 13% (no sharp cut-off); inactive = mostly below about 14%.

Assay: Cycloheximide Counterscreen for Small Molecule Inhibitors of Shiga Toxin; note: read at 38.3 µM for the half of the compounds with a filed dose; 0% is about no effect
Conditions: cell reporter, cycloheximide protein synthesis inhibition counterscreen; active compounds read high

SMILES | max response
O=C(CN1CCC(NC(=O)C2CC2)CC1)Nc1ccccc1[N+](=O)[O-] | 7% (inactive)
CN(c1ccccc1)S(=O)(=O)c1cc(C(=O)OCC(=O)N2CCN(C(=O)c3ccco3)CC2)ccc1Cl | -1.38% (inactive)
C=C(C)C(=O)O[C@H]1C/C(C)=C\C(=O)/C=C(\C)[C@H](O)[C@@H]2OC(=O)C(=C)[C@@H]21 | 41.8% (active)
COc1ccc(C(CNC(=O)c2cccnc2SC)N2CCOCC2)cc1 (stereo not drawn) | -3.3% (inactive)
CN(C(=O)CSc1nncc2ccccc12)C1CCCCC1 | 30.4% (active)
Cc1c(S(=O)(=O)NC(C)c2ccccc2)c(=O)n(C)c(=O)n1C (stereo not drawn) | 1.11% (inactive)
C/[N+]([O-])=C\c1ccc([N+](=O)[O-])o1 | 8.46% (inactive)
O=C(Nc1ccccc1F)c1cc(S(=O)(=O)N2CCCCC2)cs1 | 13.9% (active)
O=C1CC(C(F)(F)C(F)(F)C(F)(F)C(F)(F)F)=Nc2ccccc2N1 | 1.33% (inactive)
O=C(NCCc1c[nH]c2ccccc12)c1cccc(Br)c1 | 27.9% (active)
S=C(Nc1ccc(Br)cc1Cl)N1CCC2(CC1)OCCO2 | 20.3% (active)
Cc1cc(=O)[nH]c(S)c1C#N | -1.97% (inactive)
CC(C)OC(=O)c1ccc(COc2ccc3ccc(=O)oc3c2)o1 | 22.4% (inactive)
CC1CCN(c2ccc(C(=O)NCc3ccc4c(c3)OCO4)cc2[N+](=O)[O-])CC1 | -5.58% (inactive)
O=C(Nc1cccc(Cl)c1N1CCOCC1)c1ccc2c(c1)OCCO2 | 19.9% (inactive)
Cc1ccccc1-c1nc(C#N)c(NCc2ccco2)o1 | 8.49% (inactive)
Cc1cc(-c2nnc(SCC(=O)Nc3ccc(S(N)(=O)=O)cc3)n2N)n[nH]1 | 1.41% (inactive)
O=C(NCCCN1CCN(c2ccc(F)cc2)CC1)Nc1ccc([N+](=O)[O-])cc1 | 5.85% (inactive)
CC(C)N1CCC(NC(=O)Nc2ccccc2)CC1 | -2.49% (inactive)
CCOC(=O)N1CCC(NC(=O)CCc2ccccc2)CC1 | 1.36% (inactive)
NC(=O)Cn1cc(/C=N\NS(=O)(=O)c2ccccc2)c2ccccc21 | -1.04% (inactive)
CCN(CC)S(=O)(=O)c1ccc(C)c(NC(=O)COc2ccc(Br)cc2Cl)c1 | -3.99% (inactive)
CC1C/C(=N/NC(=O)c2cccs2)CC(C)(C)C1 (stereo not drawn) | 32.2% (active)
Cc1nc(-c2ccc(Cl)cc2)sc1C(=O)CBr | 24.4% (active)

SMILES | max response
CSCCC(NS(=O)(=O)c1ccccc1F)C(=O)N1CC=C(c2ccccc2)CC1 (stereo not drawn) | -2.39% (inactive)
COc1ccccc1NC1=NC(c2ccc(Cl)cc2)N=C(N)N1 (stereo not drawn) | 2.63% (inactive)
COC(=O)CCNc1ccc2c(c1)OCCO2 | 48.2% (active)
O=C(NC(Nc1nc2ccc([N+](=O)[O-])cc2s1)(C(F)(F)F)C(F)(F)F)c1ccccc1 | 0.792% (inactive)
Cc1ccc(C(=O)N(CN2CCCC2=O)c2ccc(F)cc2)cc1 | 11.4% (active)
O=C(/C=C/c1ccc(Cl)cc1Cl)c1cccnc1 | 2.63% (inactive)
O=C(NCCCN1CCCCC1)C1CC(=O)N(CCc2ccccc2)C1 (stereo not drawn) | 3.29% (inactive)
COc1ccc(OC)c(CNC(=O)Cn2nc(C)c3c(C)n(-c4ccc(C)cc4)nc3c2=O)c1 | 2.16% (inactive)
COc1ccc(NC(=S)SC)cc1OC | -3.14% (inactive)
CN(C)c1nc(NN)nc(Nc2ccc(F)cc2)n1 | -3.59% (inactive)
CC(=O)N1CCC(N(C(=O)Nc2ccc(Cl)cc2)C(C)C)CC1 | 9.65% (active)
O=C(CN1CCN(S(=O)(=O)/C=C/c2ccccc2)CC1)Nc1ccc(N2CCOCC2)cc1 | -1.05% (inactive)
Cc1ccc2ccc3c(c2n1)NS(=O)(=O)c1ccccc1-3 | 9.31% (inactive)
Nc1nc(SCc2cccc(Br)c2)n[nH]1 | 0.308% (inactive)
N#Cc1nc(Cc2cccc3ccccc23)oc1NCc1ccc2c(c1)OCO2 | -2.28% (inactive)
Cc1ccc(C)n1-c1ccncc1 | -5.57% (inactive)
CCCc1cc(C(=O)N2CCCC(CO)(CCCc3ccccc3)C2)n(C)n1 (stereo not drawn) | 9.31% (inactive)
COc1ccc2nc(Nc3nc(-c4ccncc4)cs3)sc2c1 | 21.5% (inactive)
CCn1ccnc1CN(C)C(=O)c1cc(COc2ccc(Cl)cc2OC)on1 | 39.1% (active)
COC(=O)c1ccc(N2CCOCC2)c(NC(=O)c2ccc(Br)o2)c1 | -2.23% (inactive)
COc1ccc(NC(=O)NCc2ccc3c(c2)OCO3)c(OC)c1 | -2.52% (inactive)
CC(C)C(=O)NCc1cc(-c2ccc(Cl)cc2)no1 | 8.48% (inactive)
S=c1[nH]nc(-c2cccnc2)n1/N=C/C(Cl)=C\c1ccccc1 | -2.93% (inactive)
CC1(C)Cc2c(sc(NC(=O)C(=O)N3CCOCC3)c2C#N)CO1 | -9.16% (inactive)

SMILES | max response
Cc1ccc(-c2nn(-c3cccc(F)c3)cc2CNCCc2ccncc2)o1 | 5.75% (inactive)
COc1cc(Cl)ccc1OCc1cc(C(=O)N(C)CCc2c(C)n[nH]c2C)no1 | 32.5% (inactive)
C=CCn1c(SCCOc2ccc(OC)cc2)nnc1C(NC(=O)c1ccc(OC)cc1)C(C)C (stereo not drawn) | -2.43% (inactive)
CC1(C)CC(CCC(=O)Nc2ccccc2Cl)C(=O)O1 (stereo not drawn) | 5.32% (inactive)
Cc1ccc(OC(=O)c2cncc(Br)c2)c(C)c1 | -1.19% (inactive)
COCCn1c(C)cc(C2=NNC(=Nc3ccc(F)cc3)SC2)c1C | 31.2% (active)
O=C(CSc1ccc(-c2cccs2)nn1)Nc1ccccc1F | 16.1% (inactive)
CCc1ccc2nc(Nc3ncc(C(C)=O)c(C)n3)nc(C)c2c1 | 4.49% (inactive)
O=C(CSc1n[nH]c(-c2cccnc2)n1)Nc1ccc(Cl)cc1 | 1.65% (inactive)
CCc1cccc(NC(=S)N(CCN(C)C)C2CCN(C(C)C)CC2)c1 | -3.94% (inactive)
Cc1ccc(S(=O)(=O)N(C)C)cc1NC(=O)COC(=O)C1COc2ccccc2O1 (stereo not drawn) | -1.56% (inactive)
Cc1cc(OC(=O)c2ccccc2Cl)ccc1N1C(=O)CCC1=O | 43.6% (active)
O=C(NCc1ccc(Cl)cc1)c1cc(=O)nc2sc(-c3ccccc3)nn12 | -4.5% (inactive)
O=C(Nc1nnc(SCc2ccccc2)s1)c1ccco1 | 23.3% (active)
O=c1[nH]cnc(O)c1C(c1ccc(F)cc1)c1c(O)nc[nH]c1=O | -2.78% (inactive)
Cc1oc2c(F)c(F)c(F)c(F)c2c1S(=O)(=O)Nc1cccc(C(F)(F)F)c1 | 2.32% (inactive)
COc1cc(/C=C/C(=O)OCC(=O)N2CCOCC2)ccc1OCC#N | -1.28% (inactive)
COC(=O)c1sccc1NC(=O)c1cc(OC)c(OC)c(OC)c1 | 1.99% (inactive)
CC1(c2ccc3ccccc3c2)NC(=O)N(CC(N)=O)C1=O (stereo not drawn) | -1.55% (inactive)
CCN(Cc1ccccc1)C(=O)CCS(=O)(=O)c1ccc2c(c1)oc(=O)n2C | 0.913% (inactive)
CCOC(=O)CC1COCCN1C(=O)c1cc(COc2ccc(F)c(F)c2)on1 (stereo not drawn) | 38.7% (active)
O=C(Nc1cccc(Cl)c1)c1cncn1-c1ccc(F)cc1 | 6.32% (inactive)
CCOc1ccc(NC(=S)N2CCC(NC(=O)c3ccccc3)CC2)cc1 | -1.64% (inactive)
CCCCCCC(=O)Nc1nc(C)c(-c2csc(Nc3cccc(OC)c3)n2)s1 | -1.06% (inactive)

SMILES | max response
Cc1onc(C(=O)Nc2ccc3c(c2)OCO3)c1[N+](=O)[O-] | 30.6% (active)
Cc1cc(C)c(C#N)c(Nc2cccc(Br)c2)n1 | 0.576% (inactive)
Cn1c(CCN2CCCCCC2)nc2cc(NC(=O)Nc3ccccc3)ccc21 | 59.7% (active)
Cc1cccc(NC(=S)NC(=O)c2ccc(Br)o2)c1 | 34.5% (active)
Cc1ccc(-c2noc(CCC(N)=O)n2)cc1 | 15.6% (active)
CCOc1ccc(NC(=O)C2CCN(C(=O)N3CCOc4ccccc43)CC2)cc1 | -1.22% (inactive)
Cc1ccc(C2Nc3cccc4cccc(c34)N2)cc1 | 2.47% (inactive)
COC(=O)C1=C(C)N(C(C)c2ccccc2)C(=O)/C1=C\c1ccco1 (stereo not drawn) | 12.5% (inactive)
O=C(NCc1cccnc1)Nc1ccccc1F | 6.78% (inactive)
COc1ccc2c(Cl)c(C(=O)NCc3ccco3)sc2c1 | 76.1% (active)
O=C(CSc1nc2ccccc2c(=O)[nH]1)Nc1nc(-c2ccc(Br)cc2)cs1 | 3.64% (inactive)
CN(C)CCCn1c(SCc2ccc(Cl)cc2)nnc1-c1ccncc1 | -2.48% (inactive)
Cn1c(S(=O)(=O)O)nc2ccccc21 | -1.42% (inactive)
O=S(=O)(c1ccc(Br)cc1)n1ccc2ccccc21 | -2.94% (inactive)
COc1ccc(-c2cc(=O)oc3cc(OC(C)C(=O)NCC4CCC(C(=O)O)CC4)ccc23)cc1 (stereo not drawn) | -2.31% (inactive)
COc1ccc(C)cc1N(CC(=O)N1CCCC1)S(=O)(=O)c1ccccc1 | 9.95% (inactive)
O=C(NCc1ccco1)c1ccc([N+](=O)[O-])cc1Cl | -2.66% (inactive)
O=C(Nc1ccccc1[N+](=O)[O-])C1C(c2ccccc2)=C1c1ccccc1 | -1.97% (inactive)
O=C(c1ccc(F)cc1)N1CCCC(c2nc(-c3cccs3)no2)C1 (stereo not drawn) | 20.3% (inactive)
CCOC(=O)c1c(N)nn(C(=O)c2ccccc2)c1-c1ccccc1 | -1.7% (inactive)
Cc1nc([N+](=O)[O-])cn1CC(=O)Nc1ccc2c(c1)OCO2 | -2.41% (inactive)
